High-throughput results from PubChem.
Pf growth 96h – Primary qHTS for delayed death inhibitors of the malarial parasite plastid, 96 hour incubation; P. falciparum luciferase reporter growth, 96 h; Potency, µM (series often up to 28.7 µM), inactives show at the top dose activity change, negative = inhibition, most hits filed as inhibitors; actives 6.9% (n = 320,000); AID 504834, 2011; further: potency means the concentration at half of the fitted maximal effect; on the % scale 0 is the no-effect control and ±100 the full control effect
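Cell-based qHTS: luciferase-tagged P. falciparum in erythrocytes (2% hematocrit, 0.05% parasitemia final) incubated with compounds for 96 hours, 37 C, 5% CO2; luciferase detection reagent then added and luminescence measured.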
Cycloheximide cs – Cycloheximide Counterscreen for Small Molecule Inhibitors of Shiga Toxin | cell reporter, cycloheximide protein synthesis inhibition counterscreen | max response, % | actives 12% (n = 300,000) | AID 2314, 2010; in the data active means max response mostly above about 13%, no sharp cut-off; inactive means mostly below about 14%; further: read at 38.3 µM for the half of the compounds with a filed dose; 0% is about no effect
HCMV inh – qHTS Assay for inhibitors of the human cytomegalovirus (HCMV). AID 1259415, 2018. activity change, negative = inhibition, % at 57.5 µM. HFF cells, HCMV-luciferase reporter, 72 h; hits give low values. actives 4.5% (n = 410,000); in the data active means activity change below about -60%; inconclusive means no clear call, values can overlap the other calls; inactive means above about -39%; further: on the % scale 0 is the no-effect control and ±100 the full control effect
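Screen run at 2 compound doses on HFFs infected with reporter HCMV, MOI 1 PFU/cell. Luciferase activity from cell lysates at 72 h post infection gave inhibition relative to buffer-only and Salinomycin wells.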
Pf growth 48h – Primary qHTS for delayed death inhibitors of the malarial parasite plastid, 48 hour incubation; P. falciparum luciferase growth in erythrocytes, 48 h; Potency, µM (highest dose often 28.7 µM), for inactives: at the top dose activity change, negative = inhibition, actives largely listed as inhibitors; actives 5.9% (n = 310,000); AID 504832, 2011; further: potency means the concentration at half of the fitted maximal effect; on the % scale 0 is the no-effect control and ±100 the full control effect
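In quantitative HTS format, infected erythrocytes bearing luciferase-reporter parasites were treated for a single generation at 37 C. Luminescence after adding detection reagent served as the growth measure.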
Shiga toxin inh – A qHTS for Small Molecule Inhibitors of Shiga Toxin; Vero cells, Shiga toxin protein synthesis inhibition reporter; actives 9.2% (n = 290,000); AID 2315, 2010; inhibition, % at 38.7 µM; in the data active means inhibition mostly above about 28%, no sharp cut-off; inactive means mostly below about 43%; further: 0% is about no effect
Starred values were filed as active, the others as inactive; i = inactive; ? = inconclusive; . = not tested or not shown. Sampled rows, rich in hits. Any-hit rate of the full collection: about 20%. Unless noted, the call rests on the fitted dose curve; in most records, active means well fitted inhibition curve with a large enough effect; inconclusive means small, poorly fitted or top-dose-only effect, or another doubt; inactive means no such curve, though single readings can be large or run the other way.

SMILES | Pf growth 96h | Cycloheximide cs | HCMV inh | Pf growth 48h | Shiga toxin inh
O=C(Oc1ccc2cc(Br)ccc2c1)N1CCCCCC1 | 8% | 48* | . | 253% | 58*
CCCCC(C(=O)NC1CCCC1)N(Cc1ccccc1)C(=O)c1snc(C(N)=O)c1N (stereo not given) | 0% | -4 | -61* | ? | -1
Cc1ccc2c(CN3CCN(c4ccccc4F)CC3)cc(=O)oc2c1 | . | . | 18 | . | .
Cc1ccccc1Cn1nnc(C(=O)Nc2ccc3c(c2)OCCO3)c1N | 121% | . | 2 | 113% | .
COc1ccc2[nH]c3c(N4CCC(O)(c5cccc(C(F)(F)F)c5)CC4)ncnc3c2c1 | 2.3µM* | -3 | ? | 15µM* | -4
COc1ccccc1NC(=O)CCC(=O)Nc1cc(OC)c(NC(=O)c2cccs2)cc1OC | 13% | 3 | -22 | -23% | -19
CCN(CC)C(=O)c1cc2sc3ccccc3c2s1 | -20% | 71* | 65 | 129% | 106*
Cc1nn(C)c(NC(=O)c2ccccc2Cl)c1Br | -4% | 15 | -14 | -5% | 4
COc1ccc(-n2c(SCC(=O)Nc3nccs3)nc3c(c2=O)SC(C)C3)cc1 (stereo not given) | 1µM* | 1 | -13 | 1.7µM* | 15
C=CCC1(C#N)C(SC)=NC2=C(C(=O)CC(C)(C)C2)C1c1ccc(Br)cc1 (stereo not given) | ? | 2 | ? | 2.9µM* | -5
CCCc1cc(C(=O)Nc2cc(OC)ccc2OC)cs1 | -30% | 18* | 3 | 21% | 30*
COc1ccc(NC(=O)c2nnn(CC(=O)Nc3cccc(C)c3C)c2N)c(OC)c1 | . | . | -32 | . | .
CCC(C)n1c(O)c(/C=N/Nc2ccccc2)c(=O)[nH]c1=S (stereo not given) | 8% | 6 | -80* | 21% | 3
Cc1c(C#N)c(SCC(N)=O)nc2c1CCCC2 | 9.3µM* | -7 | -18 | 8% | -16
COc1cccc(-n2c(-c3ccco3)nc3c(cnn3-c3ccc(Cl)cc3)c2=O)c1 | . | . | -67* | . | .
COc1cc(C)c(N(C(C)=O)c2ccccc2)c(C)c1 | . | -3 | 5 | 5.9µM* | -7
N#Cc1c(NCc2ccccc2)ccnc1Cl | . | . | -69* | . | .
CCC(C)C(CO)NCCCn1cnc2c(OC)ncnc21 (stereo not given) | . | . | -13 | . | .
Cc1cccc(CSc2nnc(CCCCCNC(=O)OC(C)(C)C)o2)c1 | -9% | 1 | 4 | 9.3µM* | 36
O=C(Nc1cccc(Cl)c1)c1csc(C(O)c2cccc(C(F)(F)F)c2)n1 (stereo not given) | . | . | 21 | . | .
COc1ccc(CCNC(=O)CC2SC(=NCCC(C)C)NC2=O)cc1OC (stereo not given) | ? | -4 | -22 | -21% | -11
O=C(NC1CCCCC1)O[C@H]1CC[C@@]23CCCN2C(=O)CCC[C@H]3[C@H]1Cc1ccccc1 | . | . | -23 | . | .
CCCCNC(=O)CSc1nc2ccccc2c(=O)n1CC1COc2ccccc2O1 (stereo not given) | ? | -4 | 37 | ? | -27
Cc1ccccc1CN1CCN2C=C(C(=O)NCC3CC3)OC2=NC1=O | . | . | 11 | . | .
Nc1ccc(Cc2ccc(N)c(O)c2)cc1O | ? | 23 | ? | 171% | 43*
SMILES | Pf growth 96h | Cycloheximide cs | HCMV inh | Pf growth 48h | Shiga toxin inh
CCc1ccc(OCC(=O)N(Cc2ccc(OC)cc2)C2CCS(=O)(=O)C2)cc1 (stereo not given) | . | . | -15 | . | .
CN1CCN(Cc2c(C(=O)N/N=C/c3cccc(Br)c3)nnn2-c2nonc2N)CC1 | 26% | -15 | -60* | ? | -24
CCOC(=O)c1ccc(NC(c2ccc(N(C)C)cc2)P(=O)(OC(C)C)OC(C)C)cc1 (stereo not given) | 23% | 20 | -14 | 13µM* | 2
COc1ccc(C)cc1NC(=O)CSc1nc2ccccc2nc1N1CCOCC1 | . | . | 20 | . | .
O=C(c1ccc(Br)cc1)N(Cc1ccco1)c1ccccn1 | . | . | 2 | . | .
Fc1ccccc1CSc1nnc2ccc(-c3ccncc3)nn12 | ? | 13 | -11 | 6% | 6
CCN(c1ccc(Cl)cc1)S(=O)(=O)c1nnc(NC(=O)C(C)C)s1 | 16% | 0 | -4 | 4% | 2
CC(=O)NC(NC(=S)Nc1ccc(N=Nc2ccccc2)cc1)C(Cl)(Cl)Cl (stereo not given) | 183% | 60* | -26 | 12µM* | 71*
Cc1ccc(-c2nnc(SCC(=O)NC(=O)Nc3ccc(C)cc3C)n2N)cc1 | ? | 10 | -2 | 7% | 4
COc1cc(NC(=O)CC2C(=O)N(c3cccc(C)c3)C(=O)N2Cc2cccs2)cc(OC)c1 (stereo not given) | . | . | -31 | . | .
COc1ccc(OC)c(NC(=O)Cn2c(=O)n(CC3CCCO3)c(=O)c3cc(OC)c(OC)cc32)c1 (stereo not given) | ? | 4 | 4 | -31% | -9
COc1ccc(CN2C(=O)C(C)Nc3ncnc(N4CCc5ccccc5C4)c32)cc1 (stereo not given) | . | . | -17 | . | .
CC(C)COc1ncnc2c1sc1nc3c(cc12)COC(C)(C)C3 | 185% | 14 | . | 105% | 21*
Cc1cc(NCCCn2ccnc2)n2ncc(-c3ccccc3)c2n1 | -99% | 9 | . | -67% | 18
COc1cc(Cc2ccc(N)c(OC)c2)ccc1N | 63% | -4 | -36 | 11% | -12
Cc1cc(NCCN2CCOCC2)n2nc(C)c(-c3ccc(Cl)cc3)c2n1 | ? | 7 | -2 | 0% | -20
CCOc1ccc(CNC(=O)CN2N=C(c3ccccc3)CCC2=O)cc1OC | . | . | 6 | . | .
O=c1nc(Nc2ccc(Br)cc2)sc2ccc([N+](=O)[O-])cc12 | 13% | -2 | ? | ? | 5
C/C(=N/NC(=O)CNC(=O)c1ccco1)c1ccco1 | 20% | -3 | -15 | 23% | 4
COC(=O)c1cc2c(s1)-c1ccccc1OC2 | -3% | 28* | 39 | . | 64*
O=C1CN(C(=O)Nc2ccccc2Cl)C(c2ccccc2)c2c(sc3c2CCCC3)N1 (stereo not given) | . | . | -36 | . | .
O=C(OCC(=O)N1CCOCC1)c1ccc2ccccc2c1O | i | . | 84 | i | .
CCCCn1c(O)c(/C(C)=N/NC(=O)Nc2ccccc2)c(=O)[nH]c1=O | 49% | 31* | 15 | 45% | 39*
Clc1cccc(Cl)c1C[n+]1cccc2ccccc21 | . | . | -81* | . | .
Cc1cccc(NC(=O)C2Cc3ccccc3O/C2=N\O)c1 (stereo not given) | 1% | 27* | -27 | 55% | 63*
SMILES | Pf growth 96h | Cycloheximide cs | HCMV inh | Pf growth 48h | Shiga toxin inh
CCCCSCCCNC(=O)C1CCC(CNS(=O)(=O)c2c(C)cc(C)cc2C)CC1 (stereo not given) | . | . | 105 | . | .
O=C(/C=C/c1ccco1)NCC1(c2ccccc2)CCCC1 | 146% | 105* | -39 | ? | 48*
COc1cccc(CNC(=O)c2ccc(NC(=O)C3=CSCCO3)cc2)c1 | -28% | 22* | 9 | 13% | 116*
CC1CCC(N2CCNCC2)CC1 (stereo not given) | 15µM* | -1 | 14 | 11% | -5
Cc1cc(C)n2cc(CSc3nnnn3-c3ccc(Cl)cc3)nc2n1 | 31% | -2 | -24 | -4% | -1
CC(C)CCNC(=O)CSc1nc2ccsc2c(=O)n1NC(=O)c1ccccc1 | ? | 26* | 106 | 58% | 13
